The entries come from a sample that favours hits as a whole.
IL-1B inflam inh – inhibitors of inflammasome signaling (IL-1 beta secretion); THP-1 LPS/ATP IL-1B secretion, AlphaLISA, 16 h; stronger effect = lower value; activity change, % at 57.5 µM; 4.7% of 360,000 active; in the data active = activity change below about -50%; inconclusive = mostly about -30% to -49%
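Secreted IL-1B measured by AlphaLISA bead assay after 16 h compound exposure of THP-1 cells; compounds (final up to 57.5 uM) added 1 h before LPS (250 ng/mL) and ATP (1.25 mM) stimulation; lower signal means less secretion.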
HT1080NT lethal – kills 2HG-producing HT-1080-NT fibrosarcoma cells; HT-1080-NT fibrosarcoma viability, CellTiter-Glo ATP luminescence, 48 h; Potency, µM (series often up to 46.1 µM), for inactives: at the top dose activity, negative = less viability, actives largely listed as cytotoxic; 1.6% of 360,000 active;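 also: NT is the 2HG producing partner of a matched IDH1 knockdown line; potency is read from the fitted curve at half-maximal effect; 0% = DMSO-treated cells and -100% = media-only wells without cells; nearly all actives have a fitted effect of over 55% in size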
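HT-1080-NT; 750 cells/well; 5% FBS RPMI; 48 h compound, 37 degrees C; CellTiter-Glo luminescence; curve fitting and curve-class assignment.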
HT1080 IDH1KD tx – HT-1080 IDH1 knockdown cell toxicity (counter line); HT-1080 IDH1 knockdown viability, ATP luminescence, 48 h; Potency, µM (highest dose often 46.1 µM), inactives show at the highest dose activity, negative = toxicity, hits mostly cytotoxic; 2% of 360,000 active; AID 686971;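 also: potency is read from the fitted curve at half-maximal effect; 0% = DMSO wells and -100% = cell-free medium wells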
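IDH1KD HT-1080 cells, 750/well, RPMI + 5% FBS; compound pinned after 2 h settling; 48 h, 37 °C; CellTiter-Glo luminescence; % activity normalised to DMSO and no-cell wells; curves fitted, classed by r2 and efficacy.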
DT40 TDP1 no CPT – qHTS for Inhibitors of human tyrosyl-DNA phosphodiesterase 1 (TDP1): qHTS in cells in absence of CPT | DT40 Tdp1-/- hTDP1 cells, no CPT, ATP luminescence, 48 h | Potency, µM (titrated, usually from 46.2 µM), for inactives: top-dose activity change, negative = growth inhibition, usual class: inhibitors | 15% of 420,000 active; also: potency is read from the fitted curve at half-maximal effect; nearly all actives have a fitted effect of over 55% in size
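Stably hTDP1-transfected Tdp1-null chicken DT40 cells were treated with library compounds minus camptothecin and grown for at least 48 hr at 37 °C, after which cellular ATP was quantified by luminescence.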
TDP1 cell CPT – growth inhibition of DT40 Tdp1-/-;hTDP1 cells with camptothecin (screen for TDP1 inhibitors). Potency, µM (series often up to 46.2 µM), without a hit: at the highest dose activity change, negative = growth inhibition, actives largely listed as inhibitors. 12% of 420,000 active. chicken DT40 Tdp1-/-;hTDP1 cells + 20 nM CPT, ATP luminescence, 48 h. AID 686979; also: potency is read from the fitted curve at half-maximal effect; nearly all actives have a fitted effect of over 55% in size
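Chicken DT40 Tdp1-/- cells complemented with human TDP1, 400 cells/well, exposed to compounds plus 20 nM camptothecin for at least 48 h at 37 C; viability read as ATP content by CellTiter-Glo luminescence.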
ALOX12 inh – ALOX12 (human) lipoxygenase inhibition | P18054 | purified 12hLO, xylenol orange hydroperoxide absorbance | Potency, µM (series often up to 108 µM), without a hit: top-dose activity change, negative = inhibition, most hits filed as inhibitors | 1.1% of 580,000 active | AID 1671190; also: potency is read from the fitted curve at half-maximal effect
Target sequence (P18054 whole entry, looked up): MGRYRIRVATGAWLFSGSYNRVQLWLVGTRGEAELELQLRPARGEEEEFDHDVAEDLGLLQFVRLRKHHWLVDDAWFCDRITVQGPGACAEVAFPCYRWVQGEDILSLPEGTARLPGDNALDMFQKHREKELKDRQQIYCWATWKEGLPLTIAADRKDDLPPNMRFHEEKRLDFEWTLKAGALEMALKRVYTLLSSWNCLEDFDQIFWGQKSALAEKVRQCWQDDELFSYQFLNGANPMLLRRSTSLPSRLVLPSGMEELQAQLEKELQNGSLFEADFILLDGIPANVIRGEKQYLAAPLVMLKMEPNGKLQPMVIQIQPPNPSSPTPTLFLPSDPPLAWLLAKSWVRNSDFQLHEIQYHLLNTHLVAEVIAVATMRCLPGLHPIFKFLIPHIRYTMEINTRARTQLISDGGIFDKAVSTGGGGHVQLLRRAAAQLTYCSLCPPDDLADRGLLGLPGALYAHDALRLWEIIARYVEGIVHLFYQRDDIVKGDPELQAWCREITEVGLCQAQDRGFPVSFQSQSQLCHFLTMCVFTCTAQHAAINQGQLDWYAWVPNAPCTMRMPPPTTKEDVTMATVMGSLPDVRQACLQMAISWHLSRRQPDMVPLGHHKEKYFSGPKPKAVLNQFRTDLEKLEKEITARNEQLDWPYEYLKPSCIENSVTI
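Purified human 12hLO (150 nM final) in 25 mM Hepes, 0.01% Triton X-100, pH 7.0 was preincubated 15 min at room temperature with compound. Then 40 uM arachidonic acid was added, 30 min. Hydroperoxide was read by Fe-XO absorbance ratio 573/405 nm.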
* hit, by the source's call; ! = not active in a repeat; [ ] = remark or other dose. Unless noted, calls follow the shape of the dose curve; as a rule, active = well fitted curve in the direction sought with a large enough effect; inconclusive = small, poorly fitted or top-dose-only effect, or another doubt; inactive = no such curve, though single readings can be large; an effect the other way counts as inactive or inconclusive. Unless noted, % is scaled to controls: 0 for no effect and ±100 for the full control effect.

How did Cc1ccc(C)c(Cn2c(O)c(N=NC(=S)Nc3ccccc3F)c3ccccc32)c1 do in these assays?
IL-1B inflam inh: -8; HT1080NT lethal: 1%; HT1080 IDH1KD tx: 8%; DT40 TDP1 no CPT: 2.9µM*; TDP1 cell CPT: 5.2µM*; ALOX12 inh: 4%

How did O=C(NCC(c1cccnc1)N1CCc2ccccc2C1)c1ccc(F)c(F)c1 (stereo not drawn) do in these assays?
DT40 TDP1 no CPT: 7.3µM*; TDP1 cell CPT: 8.2µM*; ALOX12 inh: 4%

Results for COc1ccc(N(CC(C)C)S(=O)(=O)c2nnc(NC(=O)c3ccco3)s2)cc1 ?
IL-1B inflam inh: -2; HT1080NT lethal: -27%; HT1080 IDH1KD tx: -28%; DT40 TDP1 no CPT: 21µM*!; TDP1 cell CPT: inconclusive; ALOX12 inh: 24%

What do the screens show for `Cc1ccc(CC(=O)N2CCC(c3nc4c(nnn4Cc4ccccc4)c(=O)[nH]3)CC2)cc1`?
IL-1B inflam inh: inconclusive; HT1080NT lethal: -2%; HT1080 IDH1KD tx: 3%; DT40 TDP1 no CPT: -18%; TDP1 cell CPT: -2%; ALOX12 inh: 8%[57.4 µM]

Results for COc1cccc(/C=C2\SC(=S)N(CCC(=O)N3CCCCC3CCO)C2=O)c1 (stereo not drawn) ?
IL-1B inflam inh: inconclusive; HT1080NT lethal: -3%; HT1080 IDH1KD tx: -22%; DT40 TDP1 no CPT: 18µM*; TDP1 cell CPT: 13µM*; ALOX12 inh: -11%

How did O=C(CSc1ccccn1)Nc1ccc2c(c1)OCCO2 do in these assays?
IL-1B inflam inh: -8; HT1080NT lethal: -2%; HT1080 IDH1KD tx: 9%; DT40 TDP1 no CPT: -27%; TDP1 cell CPT: 15%; ALOX12 inh: 109%

How did CSc1ccccc1OCc1cc(C(=O)NCCC2=CCCCC2)no1 do in these assays?
IL-1B inflam inh: 18; HT1080NT lethal: inconclusive; HT1080 IDH1KD tx: -19%; DT40 TDP1 no CPT: -29%; TDP1 cell CPT: -19%; ALOX12 inh: 477%

What do the screens show for `Cc1noc(C)c1S(=O)(=O)N1CCC(C(=O)N2CCN(c3ccccc3Cl)CC2)CC1`?
IL-1B inflam inh: -6; HT1080NT lethal: -1%; HT1080 IDH1KD tx: -5%; DT40 TDP1 no CPT: 21µM*; TDP1 cell CPT: inconclusive; ALOX12 inh: 26%

How did Cc1nc2c(n1O)CCc1c-2no[n+]1[O-] do in these assays?
ALOX12 inh: -12%

Results for COc1ccc2sc(N(Cc3cccnc3)C(=O)C3CCCCC3)nc2c1 ?
DT40 TDP1 no CPT: 23µM*; TDP1 cell CPT: 13µM*; ALOX12 inh: -6%

How did CCC(=O)Nc1sc2c(c1C(=O)Nc1ccc(Br)cc1)CCCCC2 do in these assays?
DT40 TDP1 no CPT: 21µM*; TDP1 cell CPT: inconclusive; ALOX12 inh: 1%

Results for COc1ccc(S(=O)(=O)Nc2c(C(=O)O)[nH]c3ccc(OC)cc23)cc1 ?
IL-1B inflam inh: 71; HT1080NT lethal: 6%; HT1080 IDH1KD tx: 6%; DT40 TDP1 no CPT: 19%; TDP1 cell CPT: 6%; ALOX12 inh: inconclusive

How did Cc1ccc(CNC(=O)C2CCN(S(=O)(=O)c3ccc4c(c3)CC(C)N4C(=O)C3CCC3)CC2)o1 (stereo not drawn) do in these assays?
IL-1B inflam inh: -26; HT1080NT lethal: -22%; HT1080 IDH1KD tx: -9%; DT40 TDP1 no CPT: 29µM*; TDP1 cell CPT: inconclusive; ALOX12 inh: 0%

What do the screens show for `Cc1ccc(OCC(COCc2ccccc2)NC(C)C)cc1` (stereo not drawn)?
IL-1B inflam inh: inconclusive; HT1080NT lethal: -25%; HT1080 IDH1KD tx: -27%; DT40 TDP1 no CPT: 18µM*; TDP1 cell CPT: inconclusive; ALOX12 inh: inconclusive

What do the screens show for `COc1ccc(Cc2ncc3c(n2)CN(C(=O)c2ccc(Cl)c(C)c2)C3)cc1`?
ALOX12 inh: 24%

Results for CCCCC(=O)Nc1ccc(C)c(S(=O)(=O)N2CCCCCC2)c1 ?
IL-1B inflam inh: -64*; HT1080NT lethal: -17%; HT1080 IDH1KD tx: -9%; DT40 TDP1 no CPT: inconclusive; TDP1 cell CPT: inconclusive; ALOX12 inh: 465%

Results for CCc1cc(=O)[nH]c(SCc2nc(-c3cccc(Cl)c3)no2)n1 ?
DT40 TDP1 no CPT: 16µM*; TDP1 cell CPT: 18µM*; ALOX12 inh: -6%

What do the screens show for `Cc1ccccc1Oc1c(CCC(=O)N2CCSCC2)c(C)nn1-c1ccccc1C`?
ALOX12 inh: 14%

How did CC(C)C(=O)N1CCC2(COc3ncccc3S(=O)(=O)N2)C1 (stereo not drawn) do in these assays?
ALOX12 inh: 4%[6.33 µM]

What do the screens show for `Cc1ccc(C(=O)Nc2cccc(C(=O)OCc3cc(=O)n4c5c(sc4n3)CCCC5)c2)cc1`?
DT40 TDP1 no CPT: 18µM*; TDP1 cell CPT: inconclusive; ALOX12 inh: -15%

How did C#CCN1CCCCC1C(=O)N1CCN(c2cccc(Cl)c2)CC1 (stereo not drawn) do in these assays?
ALOX12 inh: -11%

Results for CN1CCCN(C(=O)[C@@H]2C[C@@H](Sc3nc4ccccc4[nH]3)CN2Cc2ccc(OC(F)(F)F)cc2)CC1 ?
DT40 TDP1 no CPT: inconclusive; TDP1 cell CPT: -16%[9.04 µM]; ALOX12 inh: -7%

Results for COc1ccc(-c2cnc3n2CC(C(=O)N(C)C)CC3)cc1 (stereo not drawn) ?
ALOX12 inh: 43%

What do the screens show for `COc1ccc2nc(C)cc(Sc3nc4ccccc4s3)c2c1`?
IL-1B inflam inh: -99*; HT1080NT lethal: 10µM*; HT1080 IDH1KD tx: 23µM*; DT40 TDP1 no CPT: 9.2µM*; TDP1 cell CPT: 9.2µM*; ALOX12 inh: -8%

How did Cc1ccccc1-c1nc(CN2CCC(C(=O)NCCCN3CCCC(C)C3)CC2)c(C)o1 (stereo not drawn) do in these assays?
HT1080NT lethal: 18µM*; HT1080 IDH1KD tx: 9.2µM*; DT40 TDP1 no CPT: inconclusive; TDP1 cell CPT: inconclusive; ALOX12 inh: 8%

How did Cc1c(CCC(=O)N2CCC(C(=O)O)CC2)c(=O)oc2cc3oc4c(c3cc12)CCCC4 do in these assays?
IL-1B inflam inh: -11; HT1080NT lethal: -1%; HT1080 IDH1KD tx: -4%; DT40 TDP1 no CPT: 15µM*; TDP1 cell CPT: inconclusive; ALOX12 inh: -7%

Screens (PubChem)
